Some test systems named below: PRKG1; PRKG2; PRKX; RAF1; RET(M918T); RET(V804L); RET(V804M); RET; RIOK1; RIOK2; RIOK3; RIPK1; RIPK2; RIPK4; ROCK1.
Common to all, as to conditions: Compound Concentration (nM):1000
Another test has as its system T1, PRKR.
T1 construct: gene EIF2AK2

The subject of another test is T2, PRP4.
T2 construct: gene PRPF4B

Another test concerns T3, PYK2.
T3 construct: gene PTK2B

For another test, the system named is T4, QSK.
T4 construct: gene KIAA0999

Another test relates to T5, RIPK5.
T5 construct: gene DSTYK
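Also: KINOMEscan scanMAX binding as percent activity remaining versus control; lower means stronger binding.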

For `CN1CCN(C(=O)c2ccc(NC(=O)Nc3ccc(N(C)c4ccnc(Nc5ccc(CS(C)(=O)=O)cc5)n4)cc3)cc2)CC1.Cl` [GW830263A], the “Percent Control” value in the test with PRKG1 is 100%; in the test with PRKG2 it was 100%; in the test on PRKR, 100%; in the test on PRKX, 100%; in the test on PRP4 it was 88%; in the test on PYK2, 20%. Further, the “Percent Control” value in the test on QSK was determined as 86%; with RAF1, 90%; in the test with RET(M918T), 0.2%; in the test with RET(V804L) it was 5.5%; in the test with RET(V804M), 0.5%; in the test on RET it was 0%. Moreover, the “Percent Control” value in the test with RIOK1 amounted to 2.2%; in the test on RIOK2 it was 21%; in the test with RIOK3, 0%; in the test with RIPK1, 100%; in the test on RIPK2 it was 94%; in the test on RIPK4 it was 57%. Also, the “Percent Control” value in the test on RIPK5 worked out at 5.4%; in the test with ROCK1, 17%.

For the compound `CC(C)COC(=O)c1ccc2c(c1)/C(=C/Nc1ccc(S(N)(=O)=O)cc1)C(=O)N2` [GW416981X], the “Percent Control” value is 100% in the test with PRKG1; 54% in the test with PRKG2; 65% in the test with PRKR; 100% in the test with PRKX; 96% in the test on PRP4; 100% with PYK2. Also, the “Percent Control” value in the test on QSK worked out at 95%; with RAF1, 100%; in the test on RET(M918T), 83%; in the test on RET(V804L), 43%; in the test on RET(V804M), 26%; in the test with RET, 100%. Moreover, the “Percent Control” value came out at 21% with RIOK1; 100% in the test on RIOK2; 15% with RIOK3; 100% in the test on RIPK1; 100% in the test on RIPK2; 100% in the test on RIPK4. The “Percent Control” value in the test on RIPK5 is 48%; in the test on ROCK1 it was 36%.

On to `COc1cc(/C=N/Nc2ncnc3[nH]ncc23)ccc1O` [GW578748X], for which the “Percent Control” value was 100% in the test on PRKG1; 22% in the test on PRKG2; 41% in the test with PRKR; 100% in the test with PRKX; 100% in the test with PRP4; 100% with PYK2. Also, the “Percent Control” value in the test on QSK came out at 90%; in the test on RAF1, 100%; with RET(M918T) it was 4.6%; in the test on RET(V804L) it was 76%; in the test with RET(V804M) it was 77%; with RET, 5.9%. The “Percent Control” value stood at 47% with RIOK1; 8.9% with RIOK2; 46% with RIOK3; 100% with RIPK1; 100% in the test on RIPK2; 6.9% with RIPK4. Also, the entries for the “Percent Control” value in the test with RIPK5 and with ROCK1 were 75% and 63%, respectively.

`NS(=O)(=O)c1ccc(N/N=C2\C(=O)Nc3ccc(C(=O)NCc4ccncc4)cc32)cc1` [GW300657X]: the “Percent Control” value in the test on PRKG1 is 100%; with PRKG2, 94%; with PRKR, 65%; in the test with PRKX it was 94%; with PRP4 it was 81%; in the test with PYK2, 58%. In addition, the “Percent Control” value in the test on QSK is recorded as 100%; with RAF1, 100%; with RET(M918T), 80%; with RET(V804L), 74%; in the test with RET(V804M) it was 84%; in the test with RET it was 92%. Besides, the “Percent Control” value in the test on RIOK1 worked out at 62%; in the test on RIOK2, 77%; in the test on RIOK3, 63%; in the test on RIPK1, 89%; with RIPK2, 100%; in the test on RIPK4, 72%. Further, the “Percent Control” value with RIPK5 worked out at 47%; in the test on ROCK1, 64%.

For `COc1ccc2cc(-c3c(-c4ccncc4)nc(-c4ccc(S(C)(=O)=O)cc4C)n3C)ccc2c1` [SB-633825], the “Percent Control” value was 100% with PRKG1; 83% in the test with PRKG2; 100% with PRKR; 95% in the test on PRKX; 68% in the test with PRP4; 57% in the test on PYK2. For the same compound, the “Percent Control” value amounted to 79% in the test on QSK; 74% with RAF1; 72% in the test with RET(M918T); 94% with RET(V804L); 97% in the test on RET(V804M); 72% with RET. Besides, the “Percent Control” value in the test with RIOK1 is 22%; in the test on RIOK2, 92%; in the test on RIOK3, 78%; with RIPK1, 34%; in the test on RIPK2 it was 81%; in the test on RIPK4, 61%. The figures for the “Percent Control” value in the test on RIPK5 and in the test with ROCK1 were 75% and 78%, respectively.

In the case of `NS(=O)(=O)c1ccc(Nc2ncc(-c3ccccc3)o2)cc1` [GW572399X], the “Percent Control” value is 96% in the test on PRKG1; 100% with PRKG2; 55% in the test on PRKR; 100% in the test with PRKX; 100% in the test on PRP4; 100% in the test with PYK2. The “Percent Control” value in the test with QSK, in the test on RAF1, with RET(M918T), with RET(V804L), with RET(V804M) and in the test with RET was 100% each time. Further, the “Percent Control” value was 73% in the test on RIOK1; 100% in the test on RIOK2; 89% in the test on RIOK3; 100% in the test with RIPK1; 100% in the test on RIPK2; 100% in the test on RIPK4. The “Percent Control” value worked out at 94% in the test with RIPK5 and 85% in the test on ROCK1.

`COc1ccc(COc2ccc(Cc3cnc(N)nc3N)cc2OC)cc1` [GW632580X]: the “Percent Control” value with PRKG1 is 100%; in the test with PRKG2, 86%; in the test on PRKR, 100%; in the test on PRKX, 100%; in the test on PRP4 it was 88%; in the test with PYK2 it was 84%. The “Percent Control” value in the test with QSK came out at 100%; with RAF1, 100%; in the test on RET(M918T), 93%; in the test on RET(V804L), 88%; in the test on RET(V804M), 100%; in the test on RET, 100%. Moreover, the “Percent Control” value is 56% with RIOK1; 100% in the test with RIOK2; 65% in the test on RIOK3; 95% with RIPK1; 98% in the test with RIPK2; 84% in the test on RIPK4. Also, the figures for the “Percent Control” value in the test with RIPK5 and in the test with ROCK1 were 97% and 100%, respectively.

`COc1cc(C)c(N(C)C(=O)CN(C)C)cc1Nc1nc(Nc2cccc(F)c2C(N)=O)c2cc[nH]c2n1` [GSK2219385]: the “Percent Control” value with PRKG1 is 92%; with PRKG2 it was 82%; with PRKR it was 100%; in the test on PRKX, 95%; with PRP4 it was 100%; with PYK2, 81%. The “Percent Control” value is recorded as 100% in the test with QSK; 100% in the test with RAF1; 100% in the test with RET(M918T); 100% in the test on RET(V804L); 71% with RET(V804M); 87% with RET. Moreover, the “Percent Control” value with RIOK1 amounted to 73%; with RIOK2, 74%; with RIOK3, 74%; in the test with RIPK1, 95%; with RIPK2, 100%; with RIPK4 it was 74%. Also, the “Percent Control” value was determined as 88% in the test on RIPK5 and 100% with ROCK1.

As for `O=C1Nc2ccc(C(=O)c3ccco3)cc2C1=Cc1cc(Cl)c(O)c(Cl)c1` [GW406108X], the “Percent Control” value in the test on PRKG1 was 100%; in the test with PRKG2, 100%; in the test with PRKR, 62%; with PRKX, 100%; in the test with PRP4 it was 71%; with PYK2 it was 100%. Further, the “Percent Control” value turned out to be 100% in the test with QSK; 13% in the test on RAF1; 56% with RET(M918T); 29% in the test with RET(V804L); 28% with RET(V804M); 96% with RET. The “Percent Control” value with RIOK1 is 46%; in the test on RIOK2, 73%; in the test on RIOK3 it was 30%; in the test on RIPK1 it was 100%; in the test with RIPK2, 75%; with RIPK4, 91%. The “Percent Control” value is given as 54% with RIPK5 and 77% with ROCK1.

Regarding `NS(=O)(=O)c1ccc(N/N=C2\C(=O)Nc3ccc(Cl)cc32)cc1` [GW280670X], the “Percent Control” value with PRKG1 was 85%; in the test on PRKG2 it was 100%; in the test with PRKR, 86%; in the test on PRKX it was 100%; in the test with PRP4 it was 100%; in the test with PYK2, 100%. In addition, the “Percent Control” value with QSK, in the test on RAF1, in the test with RET(M918T), with RET(V804L), with RET(V804M) and in the test on RET was 100% throughout. In addition, the “Percent Control” value with RIOK1 is on record as 74%; in the test with RIOK2, 100%; in the test with RIOK3 it was 89%; in the test with RIPK1, 100%; with RIPK2, 100%; in the test on RIPK4 it was 100%. Also, the “Percent Control” value with RIPK5 and in the test on ROCK1 was 100% each time.

These data come from publication PMC7826789 (International Journal of Molecular Sciences, 2021).
